Measurements: the OligoGym collection

These sequences were tested against NCAPG2 (assay: pooled miR-30 sensor sort-seq; sequence = guide strand). Details: shRNA.
Also: reference of the scale not given here.

Point of comparison: TTCTGAGCAGAACTTGTGCTGA, sensor-assay potency score (higher = more potent) -0.264. Against it:
- TTGATGGTGAAAGTAACTCAGA — lower, -1.15
- TTAGTCTCCAGACTCCTCCTTA — higher, 0.238
- TAGAACTCTGTAGTTTTCGTTC — lower, -0.463
- TTCCATATTGTCTTCACCCTGG — higher, -0.0247
- TATAATAACACATTCCAGTAGG — lower, -0.388
- TTTACCTGCATTAATAACCAGG — lower, -0.888
- AACATCTTTACACACAGTCAGG — lower, -1.69

Each sequence was assayed against NCF1 in the same assay as above. Details: shRNA.

Point of comparison: TAGATCTCGGTGAAGCGCCGGT, sensor-assay potency score (higher = more potent) 0.272. Against it:
- TTCCGCTTGGTGCTCTCGCTGC — lower, -1
- TAAGGTTTTATGGAACTCGTAG — lower, 0.251
- TTGGTGCTCTCGCTGCAGCGGT — lower, -1.07
- TTTTGCAGGTACATGGACGGGA — higher, 0.437
- AACATGTACACATAGTGCTGGC — lower, -0.578
- TCTGACAGAACCACCAACCGCT — higher, 0.511
- TTCATCTGACAGAACCACCAAC — lower, -0.468
- TTATGGAACTCGTAGATCTCGG — lower, -0.843
- TTTGTCTGGTTGTCCGTGGGGA — lower, 0.0821
- TTTTTTGTCTGGTTGTCCGTGG — higher, 0.905
- TGGAACTCGTAGATCTCGGTGA — lower, 0.128

What follows are sequences tested against NCR3 in the same assay as above. Details: shRNA.

Point of comparison: AAGCTGACAGCATAGAATCCAG, sensor-assay potency score (higher = more potent) -0.853. Against it:
- TCTCGGAACCACGTGACGGAGC — lower, -0.976
- TTTGCCCTGGTAATAGACGGTG — higher, -0.728
- TCCAGGTCAGACATTTGCCCTG — lower, -1.34
- ATGTTCTTTCTCCACCACCAGC — lower, -2.11
- ACTCTGCACACGTAGATGCTGG — lower, -1.18
- TAGCTGAGGATGTTCTTTCTCC — higher, -0.477
- TCTTTCTCCACCACCAGCCGAG — lower, -1.09
- TTCCAGGTCAGACATTTGCCCT — lower, -1.63
- TATTGGGTGAATGACAGTGTTC — lower, -1.59
- TTCTTTCTCCACCACCAGCCGA — lower, -1.65
- TGGAACCACCTCATCTCGGAAC — lower, -1.16

Each sequence was assayed against NCSTN in the same assay as above. Details: shRNA.

Point of comparison: TACTGTACAACATAAGTGGTGT, sensor-assay potency score (higher = more potent) 0.405. Against it:
- TCGAGCTCGAAGAAATCGCTGC — lower, 0.0428
- TGAGTCAACATTCTCTAACTGC — lower, 0.0625
- TTAAACAGGAGCAAGAAGCTTC — lower, -0.218
- TATATCTTCCTCTCCACTGAGT — lower, -0.425
- TCAGCCTGAACTGTGTCGCTGA — lower, 0.319
- TTCCACTGTATTTCTCTGCAGT — lower, 0.342
- TAGCATGCTCCACACATTGTAA — lower, -1.37
